Assay results from PubChem BioAssay AID485270 (The Scripps Research Institute Molecular Screening Center, 2010).
Hit rate of the full screen: of about 330,000 compounds, about 5,800 (1.8%) were called active. Cut-off read from the data, not from the text of the source: active = inhibition mostly above about 38% (no sharp cut-off); inactive = mostly below about 40%. What follows is part of a selection rich in actives, with near analogues and random picks from the rest.

These molecules were tested against Orexin/Hypocretin receptor type 1 (Homo sapiens) (UniProt O43613) (assay: blocks the human orexin 1 receptor (AID 485270;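 note: 0% = agonist challenge alone and 100% = reference antagonist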)). Details: OX1R-expressing cells, FRET antagonist read-out; at 6.6 µM; hits give high values.
Orexin/Hypocretin receptor type 1 (Homo sapiens), sequence (O43613 whole entry, looked up): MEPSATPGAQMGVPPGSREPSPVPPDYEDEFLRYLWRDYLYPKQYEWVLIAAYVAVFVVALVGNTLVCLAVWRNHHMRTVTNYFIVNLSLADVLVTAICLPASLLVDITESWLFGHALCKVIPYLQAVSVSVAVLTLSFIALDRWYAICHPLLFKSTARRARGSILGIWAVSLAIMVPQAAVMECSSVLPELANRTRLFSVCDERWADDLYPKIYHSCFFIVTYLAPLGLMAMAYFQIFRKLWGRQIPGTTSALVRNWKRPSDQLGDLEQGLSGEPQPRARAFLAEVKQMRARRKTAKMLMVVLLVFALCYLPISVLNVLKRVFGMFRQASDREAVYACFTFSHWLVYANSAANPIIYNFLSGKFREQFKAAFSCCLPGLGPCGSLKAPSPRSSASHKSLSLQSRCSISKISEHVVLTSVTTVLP
O=C(O)C1CCN(c2ccc([N+](=O)[O-])cc2[N+](=O)[O-])CC1 was tested, and the inhibition was 40.7% (active). For Cc1ccc(-c2c[n+](=O)c3c(n2[O-])CCC3)cc1, the inhibition was 17.4% (inactive). For O=C(NCc1ccccc1Cl)C1CCCN1S(=O)(=O)c1ccc(F)cc1 (centres undefined), the inhibition was 2.31% (inactive). In the case of CC1CCN(C(=O)COC(=O)c2cc(=O)[nH]c3ccccc23)CC1, the inhibition is reported as 3.71% (inactive). CC(C)(C)n1cnnc1Sc1ccc([N+](=O)[O-])cn1 was tested, and the inhibition was 36.8% (inactive). In the case of COc1ccc(NC(=O)CNc2cc(S(=O)(=O)N3CCOCC3)ccc2N2CCOCC2)c(OC)c1, the inhibition is reported as 17.1% (inactive). For O=C(Nc1cccc2cccnc12)c1cccc(Cl)c1, the inhibition was 61.5% (active). For CC[C@]1(C(=O)OC)[C@H]2C(=O)N(Cc3ccccc3)C(=O)[C@H]2[C@H]2CN=C(SCc3ccccc3)N21, the inhibition was 9.69% (inactive). For COCCCNC(=S)NC(=O)c1ccc([N+](=O)[O-])cc1, the inhibition was 89.6% (active). With O=[N+]([O-])c1ccc(NCCCN2CCOCC2)c(Cl)c1 the inhibition was 10.8% (inactive). Nn1c(SCC(=O)Nc2ccc3c(c2)CCC3)nnc1C1CC1 was tested, and the inhibition was 10.2% (inactive). With CC(=O)Oc1ccc2c(c1)C(=O)c1ccccc1C2=O the inhibition was 30.9% (active). For Cc1ccc(C(=O)OCc2nc(N)nc(Nc3ccccc3C)n2)cc1, the inhibition was -2.57% (inactive). In the case of NC[C@H](Cc1ccccc1)NCCc1cc(C(F)(F)F)cc(C(F)(F)F)c1, the inhibition is reported as 4.07% (inactive). In the case of CCCCCCSc1ccc([C@@H]2[C@H]3C(=O)N(CC)C(=O)[C@H]3[C@]3(C(=O)OC)CCCCN23)cc1, the inhibition is reported as 3.69% (inactive). CC(C)(C)OC(=O)C[C@@H]1C/C=C\C[C@@H](CC(=O)NCCO)C(=O)N[C@H](Cc2c[nH]c3ccccc23)COC1=O was tested, and the inhibition was 3.99% (inactive). For Cc1c(C#N)c2ncn(CC#N)c(=O)c2n1-c1ccccc1, the inhibition was 16.1% (inactive). O=C(COC(=O)COc1ccccc1F)Nc1cccc(S(=O)(=O)N2CCCCC2)c1 was tested, and the inhibition was -4.71% (inactive). With O=C(Cn1cnc2c(OCc3ccccc3)ncnc21)NCc1nc2ccccc2[nH]1 the inhibition was 14.3% (inactive). In the case of C=CC[C@@H](CC(=O)N[C@@H](CO)Cc1ccccc1)C(=O)NCCOC(=O)[C@@H](CC=C)CC(=O)OC(C)(C)C, the inhibition is reported as 14.3% (inactive). For CC(C)(C)OC(=O)CNC(=O)c1[nH]cnc1C(=O)N[C@@H](CCCCN)C(=O)OC(C)(C)C, the inhibition was 10.9% (inactive). With CCc1ccc(C(=O)N2CCN(S(=O)(=O)c3sc(C(=O)O)c(C)c3C(=O)O)CC2)cc1 the inhibition was 0.64% (inactive). CN(Cc1ccc(F)cc1)C(=O)CN1C(=O)c2ccccc2S1(=O)=O was tested, and the inhibition was 13.1% (inactive). With CSc1ccc(/C=N/NC(=O)c2cccc(Cl)c2)cc1 the inhibition was 44.4% (active). With CC(C)Cc1nnc(NC(=O)CCc2ccccc2)s1 the inhibition was -12.6% (inactive). COc1ccc(C2(c3ccc(OC)cc3)NC(=O)N(CC(=O)Nc3cc(C)on3)C2=O)cc1 was tested, and the inhibition was 14% (inactive). With CCOc1ccc(N(CC(=O)NCc2ccc(OC)cc2)S(=O)(=O)c2c(C)noc2C)cc1 the inhibition was 0.77% (inactive). In the case of COc1ccccc1-c1sc2ccccc2c1C#CC1(O)CCCCC1, the inhibition is reported as 6.27% (inactive). CCN(C(=O)COC(=O)c1sccc1C)c1c(N)n(Cc2ccccc2)c(=O)[nH]c1=O was tested, and the inhibition was 21.4% (inactive). In the case of O=C(Nc1cc(S(=O)(=O)Nc2ccc(Cl)cc2)ccc1O)c1ccc(F)cc1F, the inhibition is reported as 8.71% (inactive). In the case of COc1ccc(CCC(=O)N2CCN(S(=O)(=O)c3ccc(OC)cc3)CC2)cc1, the inhibition is reported as 3.59% (inactive). O=C(Nc1ccc2ccccc2c1)Nc1ccc2snnc2c1 was tested, and the inhibition was 60.2% (active). With CCN(CC)c1ccc(NC(=O)c2ccc(Cl)nc2)cc1 the inhibition was 17.1% (inactive). Cc1ccc(S(=O)(=O)NCC(=O)NNC(=O)c2ccc(Br)cc2)cc1C was tested, and the inhibition was 15.8% (inactive). In the case of Cc1ccnc(-n2sc3ccccc3c2=O)n1, the inhibition is reported as 15.6% (inactive). In the case of CC(NC(=O)COC(=O)Cn1cc(C(F)(F)F)ccc1=O)c1ccccc1 (centres undefined), the inhibition is reported as 3.44% (inactive). In the case of CC(NC(=O)c1ccccc1F)c1cccc2ccccc12 (centres undefined), the inhibition is reported as 29.1% (inactive). For O=C(c1ccco1)N1CCN(C(=O)C2CCCN(S(=O)(=O)c3cccc4nsnc34)C2)CC1 (centres undefined), the inhibition was 59.8% (active). For O=C(/C=C/c1ccco1)Nc1cccc(-c2nc3ccccc3[nH]2)c1, the inhibition was 86.8% (active). COc1cc(Cl)c(C)cc1NC(=O)CSc1nnc(CN2CCCC2)o1 was tested, and the inhibition was 3.58% (inactive). CC(C)(C)NS(=O)(=O)NC(=O)C1=C(N2CCCC2)COC1=O was tested, and the inhibition was -2.54% (inactive). O=[N+]([O-])c1cccc(/C=N/Nc2ncc(Br)cn2)c1 was tested, and the inhibition was 25.3% (inactive). With Cc1cccc(NC(=O)CSc2nc3[nH]ncc3c(=O)[nH]2)c1 the inhibition was 10.4% (inactive). CNC(=O)c1cc2c(ccc3ccccc32)oc1=N was tested, and the inhibition was 50.1% (inactive). Cc1ccc(S(=O)(=O)N2CCN(C(=O)Cn3c(=O)cnc4ccccc43)CC2)c(C)c1 was tested, and the inhibition was 16.2% (inactive). With O=C(c1ccncc1)c1ccc([N+](=O)[O-])cc1 the inhibition was 163% (active). For O=C1C(=O)N(CCN2CCOCC2)C(c2ccccn2)/C1=C(/O)c1ccc(Cl)cc1 (centres undefined), the inhibition was 55.2% (active). For C=CC[C@H](CC(=O)OC(C)(C)C)C(=O)OC[C@H]1CCCN1C(=O)[C@H](CC=C)CC(=O)N(CCO)Cc1ccccc1, the inhibition was 2.54% (inactive). For COc1ccc(S(=O)(=O)N2CCCCCC2)cc1NC(=O)Cc1ccc(OC)c(OC)c1, the inhibition was 8.64% (inactive). In the case of C=CCNC(=O)c1ccc2c3n(nc2c1)-c1ccc(C)cc1CO3, the inhibition is reported as 75% (active). For Cc1ccc(C(=O)N2CCN(C(=O)N3CCOCC3)CC2)cc1, the inhibition was 5.22% (inactive). In the case of COc1ccc(NS(=O)(=O)c2cccc3nsnc23)cc1Cl, the inhibition is reported as 12.4% (inactive). CC(C)CC[n+]1ccn(C2=C([O-])c3ccccc3C(=O)/C2=N\S(=O)(=O)c2ccccc2)c1 was tested, and the inhibition was 79.9% (active). For CC(=O)c1ccc2c(c1)OCCOCCOc1ccc(C(C)=O)cc1OCCOCCO2, the inhibition was 0.66% (inactive).
